“And” between values parts separate entries of the source, which are not always exact repeats. Identical values can stand only once. Records with an inconclusive call do not appear. The source made the active and inactive calls. Unless noted, calls come from the whole dose curve; as a rule, active = well fitted curve in the direction sought with a large enough effect; inconclusive = small, poorly fitted or top-dose-only effect, or another doubt; inactive = no such curve, though single readings can be large; an effect the other way counts as inactive or inconclusive.

Consider 5 compounds from PubChem BioAssay (NCATS).

Test [1] can be described thus: AP1 Signaling Pathway (AID 357; active = well fitted curve in either direction with a large enough effect, not every such curve was filed as active; note: % is set by controls: 0 for no effect and ±100 for the full control effect). The settings on record: ME-180 AP-1-bla reporter, EGF-induced, beta-lactamase ratio, 5 h; at 7.69 µM (top of the series) unless noted. The gist of the method: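 AP-1-bla ME-180 cells with beta-lactamase reporter under AP-1 response element, stimulated with EC50 EGF; compounds titrated, 5 hours at 37 degrees Celsius. CCF4 read at 460/530 nm ratio; positive and negative modulators judged by AC50.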

Test [2] concerns the target Cytochrome P450 1A2 (Homo sapiens) (UniProt P05177). In words: p450-cyp1a2 (AID 410; calls by dose curve;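 note: -100% = full effect of reference inhibitor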). Put shortly: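 20nM CYP1A2 with 100uM Luciferin-ME (at Km) in 100mM KPO4; compound preincubated 10 min, NADPH regeneration added, 60 min at room temperature. Luciferin quantified by luminescence after detection reagent; normalized to 57 uM furafylline.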
The nature of test [3]: NFAT Signaling Pathway (AID 444; active = well fitted curve in either direction with a large enough effect, not every such curve was filed as active;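 note: carbachol stimulus at about its EC50 of 1 µM final; % is set by controls: 0 for no effect and ±100 for the full control effect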). The settings on record: Jurkat NFAT-bla M1, carbachol, beta-lactamase ratio, 5 h; at 7.69 µM (top of the series) unless noted. The gist of the method: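 Jurkat cells with NFAT-driven β-lactamase reporter and co-expressed M1 receptor, stimulated with carbachol (final 1 uM, ~EC50), compound titration, 5 h at 37 °C. CCF4 loaded 1 h at RT; 460/530 nm ratio gave %activity and AC50.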

The nature of test [4]: Stat Signaling Pathway (AID 446; active = well fitted curve in either direction with a large enough effect, not every such curve was filed as active;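 note: ME-180 cervical cancer cells given 40 pM IL-6 alongside compound; SIE-controlled beta-lactamase reporter measured as 460/530 nm FRET emission ratio; % is set by controls: 0 for no effect and ±100 for the full control effect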). As to conditions: ME-180 (cervical carcinoma) SIE beta-lactamase reporter, IL-6 stimulated, 5 h; at 7.69 µM (top of the series) unless noted. The gist of the method:
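IL-6/STAT signaling read in ME-180 cells via an SIE beta-lactamase reporter. Stimulus was 40 pM IL-6 (its AC50) for 5 hrs, so both activation and inhibition register.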

The target in test [5] is Glucocorticoid receptor (Homo sapiens) (UniProt P04150). In words: GR-GFP Redistribution (AID 450;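 active = compounds whose dose series gives a full or clear partial fitted curve of increased nuclear translocation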; note: potency is the fitted concentration of half-maximal effect). As to conditions: U2OS GR-GFP nuclear translocation, laser cytometry, 2 h.
Glucocorticoid receptor (Homo sapiens), sequence (P04150 whole entry, looked up): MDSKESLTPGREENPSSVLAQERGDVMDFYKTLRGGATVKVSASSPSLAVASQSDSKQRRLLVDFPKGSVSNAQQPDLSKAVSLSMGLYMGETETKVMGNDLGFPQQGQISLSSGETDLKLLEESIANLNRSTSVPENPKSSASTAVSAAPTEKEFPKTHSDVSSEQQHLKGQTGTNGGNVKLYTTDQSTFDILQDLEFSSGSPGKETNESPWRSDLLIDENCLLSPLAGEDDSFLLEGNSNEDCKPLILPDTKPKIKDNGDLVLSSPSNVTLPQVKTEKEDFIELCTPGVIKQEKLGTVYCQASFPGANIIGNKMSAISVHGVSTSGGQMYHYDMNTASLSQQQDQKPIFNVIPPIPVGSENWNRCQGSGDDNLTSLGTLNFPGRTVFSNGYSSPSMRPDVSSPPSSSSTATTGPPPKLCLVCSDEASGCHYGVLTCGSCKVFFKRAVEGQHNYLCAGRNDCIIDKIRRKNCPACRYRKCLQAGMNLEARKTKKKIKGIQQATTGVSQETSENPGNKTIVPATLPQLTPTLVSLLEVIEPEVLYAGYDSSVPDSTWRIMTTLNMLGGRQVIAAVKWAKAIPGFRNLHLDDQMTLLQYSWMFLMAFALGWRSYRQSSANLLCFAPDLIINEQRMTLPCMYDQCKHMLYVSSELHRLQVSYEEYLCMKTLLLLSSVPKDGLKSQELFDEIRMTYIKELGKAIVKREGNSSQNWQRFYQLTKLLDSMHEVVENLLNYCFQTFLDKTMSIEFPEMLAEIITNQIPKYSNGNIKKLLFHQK
Test [6] has the same target. In words: GR-EFC Redistribution (AID 451; calls by dose curve; note: potency is the fitted concentration of half-maximal effect). The settings on record: CHO-K1 GR-EFC translocation, beta-gal luminescence, 2 h. The gist of the method:
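CHO-K1 cells expressing nuclear EA and GR-ED fragments of b-gal; compounds titrated up to 46 uM final, 2 h at 37 C. GR nuclear translocation read as complemented b-gal luminescence after 1 h RT detection.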

Test [7] deals with Mitogen-activated protein kinase 10 (Mus musculus) (UniProt Q61831). In words: JNK3 AlphaScreen Assay (AID 530; active = well fitted curve in either direction with a large enough effect, not every such curve was filed as active;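 note: kinase came from lysate of stimulated human HepG2 cells; signal reports phosphorylation of biotinylated GST-cJun 1-79 at Ser73 with 10 µM ATP; % is set by controls: 0 for no effect and ±100 for the full control effect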). The gist of the method: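 Pre-activated (IL-1β/TNFα) JNK3 in HepG2 lysates phosphorylates biotin-GST-cJun(1-79), 10 uM ATP; anti-phospho-cJun(Ser73) AlphaScreen read at room temperature, pH 7.6 Tris buffer. Compounds pre-incubated 15 min as titrations.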
In general terms: Bead proximity is the source of the signal in Alpha formats.

In test [8] the target is 3',5'-cyclic-AMP phosphodiesterase 4B (Homo sapiens) (UniProt Q07343). In words: qHTS Assay for Inhibitors of PDE-IV (AID 607; active = well fitted activation curve with a large enough effect in the main read-out, with a control signal flat, not every such curve was filed as active; note: % of control where 0% means no effect). The gist of the method: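 Live HEK293 cells with a modified cyclic nucleotide-gated (CNG) channel report intracellular cAMP via membrane-potential dye fluorescence (ex 535/em 590 nm). Endogenous PDE-IV was targeted. Compounds were tested at up to 22.9 uM final; RO 20-1724 100 uM served as control.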
3',5'-cyclic-AMP phosphodiesterase 4B (Homo sapiens), sequence (Q07343 whole entry, looked up): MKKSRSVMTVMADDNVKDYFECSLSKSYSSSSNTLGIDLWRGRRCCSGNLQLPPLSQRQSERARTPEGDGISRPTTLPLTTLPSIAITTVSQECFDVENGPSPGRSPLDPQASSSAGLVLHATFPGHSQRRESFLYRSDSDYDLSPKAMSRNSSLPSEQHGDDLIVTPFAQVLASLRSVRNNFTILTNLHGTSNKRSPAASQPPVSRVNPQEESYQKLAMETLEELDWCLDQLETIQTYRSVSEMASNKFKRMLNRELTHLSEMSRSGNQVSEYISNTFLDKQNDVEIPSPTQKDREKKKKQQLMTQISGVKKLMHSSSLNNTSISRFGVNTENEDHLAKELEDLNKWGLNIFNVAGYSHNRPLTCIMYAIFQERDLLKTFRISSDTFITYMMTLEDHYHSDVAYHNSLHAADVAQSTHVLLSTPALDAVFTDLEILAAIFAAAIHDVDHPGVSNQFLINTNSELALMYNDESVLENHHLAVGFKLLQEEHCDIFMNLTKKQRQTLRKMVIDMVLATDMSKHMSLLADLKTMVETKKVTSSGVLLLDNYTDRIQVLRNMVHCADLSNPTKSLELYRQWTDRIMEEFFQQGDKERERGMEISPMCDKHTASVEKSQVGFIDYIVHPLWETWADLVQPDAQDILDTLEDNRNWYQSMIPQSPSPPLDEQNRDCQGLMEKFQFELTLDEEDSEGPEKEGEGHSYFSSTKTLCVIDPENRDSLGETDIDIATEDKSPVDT
(In general: In qHTS, concentration-response curves come from the screen itself.)

In test [9] the target is Guanine nucleotide-binding protein G(i) subunit alpha-1 (Homo sapiens) (UniProt P63096). In words: qHTS Assay for Inhibitors of RGS12 GoLoco Motif Activity (Green Fluorophore) (AID 879).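 Note: 0% = labeled peptide with Gαi1 and full inhibition = labeled peptide alone without protein; negative values mean loss of peptide binding seen as reduced polarization.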 The gist of the method:
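Fluorescence polarization assay: 50 nM Gαi1 with 10 nM FITC-labeled RGS12 GoLoco peptide in 10 mM Tris pH 7.5, 150 mM NaCl, 0.1 mM GDP, 0.05% NP40, 10 min at room temperature with compound.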

Test [10] concerns the target Cytochrome P450 3A4 (Homo sapiens) (UniProt P08684). In words: qHTS Assay for Inhibitors and Substrates of Cytochrome P450 3A4 (AID 884). Note: nearly all actives have a fitted effect of over 50% in size. Note: potency is the fitted concentration of half-maximal effect. The gist of the method: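 20 nM human CYP3A4 with 25 uM Luciferin-PPXE (at KM) in 200 mM KPO4, preincubated 10 min with compound; NADPH regeneration started a 60 min RT reaction. Luciferin detected by luminescence, normalized to 57 uM ketoconazole as full inhibition.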

For test [11], the target named is Cytochrome P450 2D6 (Homo sapiens) (UniProt P10635). In words: qHTS Assay for Inhibitors and Substrates of Cytochrome P450 2D6 (AID 891).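 Note: luciferin methyl ether substrate demethylated by CYP2D6 with NADPH regeneration; % is set by controls: 0 for no effect and ±100 for the full control effect; nearly all actives have a fitted effect of over 60% in size.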 Put shortly:
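Human CYP2D6 (5 nM) with 30 uM Luciferin-ME EGE (at Km) in 100 mM KPO4, compound preincubated 10 min, then NADPH regeneration system for 60 min at room temperature. Luciferin read by luminescence; normalized to 1.43 uM quinidine.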

Test [12] is described as follows: qHTS Assay for Identification of Small Molecule Antagonists for NFkB Signaling Pathway (AID 895; active = well fitted inhibition curve with a large enough effect in the signal ratio, with a control signal flat, not every such curve was filed as active; the % refers to the signal ratio; note: % is set by controls: 0 for no effect and ±100 for the full control effect). Put shortly:
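ME-180 NFkB-bla cells (beta-lactamase under NFkB response element), plated overnight, treated with compound then 10 pM TNF alpha (about EC50) for 5 hrs at 37 C. LiveBLAzer FRET read at 460/530 nm emission, 405 nm excitation.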

The target in test [13] is Cytochrome P450 2C19 (Homo sapiens) (UniProt P33261). In words: qHTS Assay for Inhibitors and Substrates of Cytochrome P450 2C19 (AID 899). Note: % is set by controls: 0 for no effect and ±100 for the full control effect; nearly all actives have a fitted effect of over 60% in size. The gist of the method: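 Luminescent read-out of luciferin formed from Luciferin-H EGE (10uM, equal to KM). Enzyme 5nM in 50mM KPO4; compound added, 10 min at 37C, then NADPH regenerating system for 60 min at 37C. Full inhibition defined by 57uM ketoconazole.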
Cytochrome P450 2C19 (Homo sapiens), sequence (P33261 whole entry, looked up): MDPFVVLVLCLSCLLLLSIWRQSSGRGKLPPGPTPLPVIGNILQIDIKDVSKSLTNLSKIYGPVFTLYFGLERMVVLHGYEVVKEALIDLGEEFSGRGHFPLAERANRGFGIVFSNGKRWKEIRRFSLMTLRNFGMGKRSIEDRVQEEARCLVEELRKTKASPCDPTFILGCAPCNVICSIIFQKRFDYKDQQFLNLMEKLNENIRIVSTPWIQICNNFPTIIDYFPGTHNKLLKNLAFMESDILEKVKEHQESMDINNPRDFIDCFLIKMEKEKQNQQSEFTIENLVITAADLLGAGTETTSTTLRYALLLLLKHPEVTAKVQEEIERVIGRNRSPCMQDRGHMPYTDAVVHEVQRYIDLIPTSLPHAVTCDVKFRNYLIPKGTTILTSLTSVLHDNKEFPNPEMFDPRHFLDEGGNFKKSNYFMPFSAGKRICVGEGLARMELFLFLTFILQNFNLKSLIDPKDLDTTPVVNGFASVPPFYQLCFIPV

The nature of test [14]: qHTS Assay for Identification of Small Molecule Agonists for Thrombopoietin (TPO) Signaling Pathway (AID 917). Note: % is set by controls: 0 for no effect and ±100 for the full control effect. The gist of the method: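 Murine Ba/F3 cells expressing human TPO receptor and GPIIb-promoter luciferase, IL-3-starved overnight, given compound plus TPO at 26 pM (EC50). After 24 h at 37 C, 5% CO2, luminescence read.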
The target of test [15] is Pyruvate kinase (Leishmania mexicana) (UniProt Q27686). In words: qHTS Validation Assay for Inhibitors of Leishmania Mexicana Pyruvate Kinase (AID 945).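 Note: 0% = DMSO only neutral control wells.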 The gist of the method: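 Luminescent ATP detection (PKLight) after a 1 h room-temperature reaction of 0.2 nM LmPYK E451W mutant with 0.5 mM PEP and 0.1 mM ADP at pH 7.2. Activity is normalized to DMSO-only control wells.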

The target of test [16] is Pyruvate kinase PKM (Homo sapiens) (UniProt P14618). In words: qHTS Assay for Activators of Human Muscle Pyruvate Kinase (AID 954; active = well fitted curve in the direction sought with a large enough effect, not every such curve was filed as active;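 note: 0% = uninhibited enzyme and -100% = no enzyme or full thiadiazolimine inhibition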). The gist of the method: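 Enzyme was run at intermediate activity so both inhibitors and activators could be detected. ATP formed from ADP and PEP by 0.1 nM human PKM2 during a 1 h room-temperature incubation was quantified by coupled luciferase luminescence.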

Test [17] addresses Alpha-galactosidase A (Homo sapiens) (UniProt P06280). In words: Counterscreen for Glucocerebrosidase Inhibitors: qHTS Assay for Human alpha-Galactosidase at pH 4.5 (AID 992). Note: 0% is about no effect. The gist of the method: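 Read-out is 4-methylumbelliferone fluorescence (365 nm excitation, 440 nm emission) after a pH 10 NaOH/glycine stop. Reactions held 2 nM enzyme and 80 uM substrate at pH 4.5 for 20 min at room temperature.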
(In general: The purpose of a counterscreen is to sort out artefacts and off-target activity.)

Test [18] addresses alpha-glucosidase (Oryza sativa, rice) (UniProt Q653V4). In words: Counterscreen for Glucocerebrosidase Inhibitors: qHTS Assay for Rice alpha-Glucosidase at pH 5.0 (AID 997).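 Note: 0% = full activity with enzyme and -100% = basal without enzyme.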 The gist of the method:
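Rice alpha-glucosidase (4 nM final) with 400 uM 4-methylumbelliferyl-alpha-D-glucopyranoside in citrate buffer pH 5.0, 20 min at room temperature, stopped at pH 10; fluorescence 365/440 nm, compounds 0.7 nM–77 uM, AC50 from Hill fits.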

Test [19] can be described thus: qHTS Assay for Lipid Storage Modulators (AID 1519; calls by dose curve). The settings on record: Drosophila S3 cells, BODIPY lipid droplet/cell ratio, laser cytometry, cells loaded with oleic acid; for activity change, negative = inhibition: at 57.5 µM (top of the series). The gist of the method: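 Cells seeded at 5,000 per well were treated with compounds over a concentration series and loaded with oleic acid (400 uM, as added). Lipid droplet fluorescence (488 nm excitation, 500-530 nm channel) was read by laser-scanning cytometry and normalized to 20 uM Triacsin C.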

Test [20] can be described thus: Confirmation and Secondary Assay for Modulators of Hemoglobin Beta Chain Splicing at IVS2 654 locus (AID 910).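 Note: HeLa cells stably carrying EGFP split by mutant beta-globin IVS2-654 intron; % of control where 0% means no effect.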 Put shortly:
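HeLa cells stably expressing EGFP interrupted by β-globin IVS2-654 intron, seeded overnight in Opti-MEM/2% FCS, then treated 2 days at 37 °C. Restored splicing read as total peak GFP intensity per well by laser scanning cytometry (488 nm excitation, 500–520 nm emission); 500 nM antisense PNA as control.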

Test [21] in a line: Confirmation and Secondary Assay for Modulators of Hemoglobin Beta Chain Splicing at IVS2 705 locus (AID 930).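 Note: HeLa cells stably expressing the EGFP-705 splicing reporter; GFP fluorescence per well restored by corrected splicing of the IVS2-705 intron in EGFP; % of control where 0% means no effect.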 The gist of the method: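 Read-out: total peak GFP fluorescence per well (488 nm excitation, 500-520 nm emission) by laser-scanning cytometry. Cells: HeLa EGFP-705 splicing reporter, 2 days compound exposure in Optimem/2% FCS.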
Test [22] has as its target DNA dC->dU-editing enzyme APOBEC-3G (Homo sapiens) (UniProt Q9HC16). In words: qHTS for inhibitors of Vif-A3G interactions: Validation (AID 588379). Note: 0% is about no effect. The gist of the method: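 HeLa cells stably expressing Vif and A3G-eYFP, 700 cells/well, incubated overnight at 37 deg C, then exposed to compound overnight at 37 deg C. Inhibition of Vif-mediated degradation read as increased yellow fluorescence (Ex 488/Em 500-530) by laser-scanning cytometry.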

In test [23] the target is Cytochrome P450 3A4 (Homo sapiens) (UniProt P08684). In words: qHTS Assay for Activators of Cytochrome P450 3A4 (AID 885). Note: nearly all actives have a fitted effect of over 65% in size. The gist of the method: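 Quantitative HTS format: compounds preincubated with 20nM human CYP3A4 and Luciferin-PPXE substrate at KM, reaction started by NADPH regeneration, stopped after 60 min, luciferase luminescence read 20 min later.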
Cytochrome P450 3A4 (Homo sapiens), sequence (P08684 whole entry, looked up): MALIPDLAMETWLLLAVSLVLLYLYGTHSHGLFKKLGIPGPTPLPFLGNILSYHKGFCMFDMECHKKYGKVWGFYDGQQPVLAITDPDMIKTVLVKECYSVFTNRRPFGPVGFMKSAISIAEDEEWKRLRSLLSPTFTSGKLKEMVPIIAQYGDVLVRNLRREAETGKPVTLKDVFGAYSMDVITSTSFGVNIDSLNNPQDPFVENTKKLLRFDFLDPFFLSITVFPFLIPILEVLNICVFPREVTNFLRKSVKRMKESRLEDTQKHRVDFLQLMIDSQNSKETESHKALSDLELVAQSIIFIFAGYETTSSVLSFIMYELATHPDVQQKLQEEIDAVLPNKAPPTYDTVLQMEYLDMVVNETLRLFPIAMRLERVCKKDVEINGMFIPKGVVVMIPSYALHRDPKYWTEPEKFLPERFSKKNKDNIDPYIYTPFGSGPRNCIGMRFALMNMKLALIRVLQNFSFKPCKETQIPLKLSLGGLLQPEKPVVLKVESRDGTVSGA
The target of test [24] is Ubiquitin carboxyl-terminal hydrolase 1 (Homo sapiens) (UniProt O94782). In words: Inhibitors of USP1/UAF1: Pilot qHTS (AID 504865).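 Note: rhodamine fluorescence freed from ubiquitin-rhodamine substrate followed over time; top concentration of the series differs between compounds; % is set by controls: 0 for no effect and ±100 for the full control effect; nearly all actives have a fitted effect of over 35% in size.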 The gist of the method:
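USP1/UAF1 complex at 1 nM preincubated 15 min at room temperature with compound, then Ub-Rho substrate added at 150 nM final. Fluorescence (480/540 nm) read kinetically in 50 mM HEPES pH 7.8, 0.5 mM EDTA, 1 mM TCEP, 0.1 mg/ml BSA, 0.01% Tween-20.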

The mark [25] stands for this setting: measured here: cell count channel max response.
Setting [26] is: measured here: lipid channel max response.

Ubiquitin carboxyl-terminal hydrolase 1 (Homo sapiens), sequence (O94782 whole entry, looked up): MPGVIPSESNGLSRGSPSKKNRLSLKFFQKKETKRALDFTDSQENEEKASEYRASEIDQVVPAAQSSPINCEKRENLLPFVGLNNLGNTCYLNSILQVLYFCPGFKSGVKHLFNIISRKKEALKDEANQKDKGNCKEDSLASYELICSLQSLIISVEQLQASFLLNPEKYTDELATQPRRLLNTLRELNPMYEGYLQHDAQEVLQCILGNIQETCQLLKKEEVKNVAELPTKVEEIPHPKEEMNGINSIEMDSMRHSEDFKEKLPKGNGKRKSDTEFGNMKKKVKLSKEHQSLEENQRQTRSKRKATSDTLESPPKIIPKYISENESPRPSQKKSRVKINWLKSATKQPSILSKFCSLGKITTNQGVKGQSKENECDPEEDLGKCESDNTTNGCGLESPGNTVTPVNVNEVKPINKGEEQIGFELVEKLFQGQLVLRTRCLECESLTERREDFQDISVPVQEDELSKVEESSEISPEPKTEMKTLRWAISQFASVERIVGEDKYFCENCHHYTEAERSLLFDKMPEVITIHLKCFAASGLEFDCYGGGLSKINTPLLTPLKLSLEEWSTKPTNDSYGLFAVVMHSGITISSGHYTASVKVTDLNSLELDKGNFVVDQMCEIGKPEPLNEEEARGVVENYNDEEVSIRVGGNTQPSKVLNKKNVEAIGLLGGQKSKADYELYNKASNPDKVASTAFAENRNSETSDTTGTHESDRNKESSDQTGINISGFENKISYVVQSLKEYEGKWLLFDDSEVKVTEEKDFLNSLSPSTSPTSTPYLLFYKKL
Cytochrome P450 1A2 (Homo sapiens), sequence (P05177 whole entry, looked up): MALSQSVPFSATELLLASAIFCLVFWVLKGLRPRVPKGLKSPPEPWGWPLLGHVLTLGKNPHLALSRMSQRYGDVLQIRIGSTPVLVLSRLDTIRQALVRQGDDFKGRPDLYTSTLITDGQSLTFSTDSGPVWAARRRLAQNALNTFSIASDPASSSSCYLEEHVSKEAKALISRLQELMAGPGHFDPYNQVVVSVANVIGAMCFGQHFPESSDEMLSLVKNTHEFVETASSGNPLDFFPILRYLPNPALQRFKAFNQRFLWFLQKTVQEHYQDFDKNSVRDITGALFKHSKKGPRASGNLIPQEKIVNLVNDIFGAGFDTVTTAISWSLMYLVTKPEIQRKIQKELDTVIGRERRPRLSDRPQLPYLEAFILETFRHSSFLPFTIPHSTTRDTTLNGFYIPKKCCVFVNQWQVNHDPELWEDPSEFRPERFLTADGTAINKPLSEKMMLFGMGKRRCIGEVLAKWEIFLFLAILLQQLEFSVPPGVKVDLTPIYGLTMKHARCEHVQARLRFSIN
Cytochrome P450 2D6 (Homo sapiens), sequence (P10635 whole entry, looked up): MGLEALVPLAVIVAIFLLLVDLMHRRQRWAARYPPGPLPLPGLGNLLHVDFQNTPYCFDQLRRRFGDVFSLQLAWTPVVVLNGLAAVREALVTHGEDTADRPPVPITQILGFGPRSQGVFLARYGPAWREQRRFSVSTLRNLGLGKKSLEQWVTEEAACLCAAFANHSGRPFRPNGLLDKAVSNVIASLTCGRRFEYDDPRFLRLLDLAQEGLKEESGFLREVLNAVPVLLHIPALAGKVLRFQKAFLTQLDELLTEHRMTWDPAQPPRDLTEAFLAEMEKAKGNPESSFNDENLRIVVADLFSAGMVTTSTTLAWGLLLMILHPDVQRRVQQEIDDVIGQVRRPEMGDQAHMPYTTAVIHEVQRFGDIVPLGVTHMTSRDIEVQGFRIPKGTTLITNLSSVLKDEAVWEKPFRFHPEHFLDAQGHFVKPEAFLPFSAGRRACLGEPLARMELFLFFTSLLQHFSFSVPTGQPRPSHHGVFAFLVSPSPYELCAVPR
Alpha-galactosidase A (Homo sapiens), sequence (P06280 whole entry, looked up): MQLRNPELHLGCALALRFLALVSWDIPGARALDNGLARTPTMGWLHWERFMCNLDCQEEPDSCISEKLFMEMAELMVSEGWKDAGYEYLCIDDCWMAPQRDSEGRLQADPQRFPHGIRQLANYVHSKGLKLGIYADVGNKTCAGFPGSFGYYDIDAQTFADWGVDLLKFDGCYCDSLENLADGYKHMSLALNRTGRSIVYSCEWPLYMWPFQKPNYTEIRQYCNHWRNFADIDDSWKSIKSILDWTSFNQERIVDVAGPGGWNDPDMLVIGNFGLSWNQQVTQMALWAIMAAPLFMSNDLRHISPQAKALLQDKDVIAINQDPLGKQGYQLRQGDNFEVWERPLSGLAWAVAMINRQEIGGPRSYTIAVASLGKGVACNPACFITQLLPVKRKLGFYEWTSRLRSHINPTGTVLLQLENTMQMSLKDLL

As for `CCN1CCC[C@@H]1CNC(=O)c1cc(S(N)(=O)=O)ccc1OC`, the activity change, negative = inhibition in [1] was 5.34% [at 38 µM] (inactive) and 0.665% [at 38 µM] (inactive); in test [3] it was -3.07% [at 38 µM] (inactive) and -10.9% [at 38 µM] (inactive); in test [19], 3.26% (inactive). For the same compound, the Potency result in test [2], in test [7], in [8], in test [9], in test [10] and in test [11] was “inactive” each time. The Potency entry in test [12] and in test [13] was “inactive” in each case. The activity, negative = inhibition in test [4] was 26.6% [at 38 µM] (inactive). Further, the Potency in test [5] and in test [6] was > 46 µM (inactive) throughout. The compound was classed as inactive in test [14], in test [15], in test [16], in test [17] and in test [18]. Also, the values for the max response in test [19] (setting [25]) and in test [19] (setting [26]) were -12.9% and -11.7%, respectively.
Turning to `Nc1ccccc1C(=O)CC(N)C(=O)O` (configuration not stated), the Potency result in test [10] and in test [20] was “inactive” in each case. In addition, the result in [21] and in [22] was inactive. Besides, the activity change, negative = inhibition in test [19] was 9.57% (inactive) and 2.83% (inactive). Also, the max response was 10.9% and 14.4% in test [19] (setting [25]); 21.6% and 17.6% in test [19] (setting [26]).
With `COC(=O)C1OC(=O)C2OC23[C@]2(C)C(O)CC4C(C)(C)C(OC(C)=O)CC(OC(C)=O)[C@@]4(C)C2CC[C@@]13C` (some centres not stated), the Potency in test [10] was 251 nM (active) and 794 nM (active). The Potency result in [23], in test [20] and in [24] was “inactive” throughout. Moreover, the result in test [21] was inactive. Moreover, in test [19], the activity change, negative = inhibition is -1.67% (inactive) and 3.12% (inactive). The max response is 17.5% and 7.5% in test [19] (setting [25]); 17.7% and 13.2% in test [19] (setting [26]).
Take `Nc1ncnc2c1ncn2C1OC(CO)C(O)C1O` (configuration not stated): the Potency entry in test [20] is “inactive”. Further, the activity change, negative = inhibition in [19] is 9.6% (inactive) and 14.7% (inactive). The max response in test [19] (setting [25]) is 19.8% and 38.9%; in test [19] (setting [26]) it was 31.9% and 67.8%.
Take `N=c1ccn2c(n1)OC1C(O)C(CO)OC12` (configuration not stated): the Potency result in test [10], in [20] and in test [24] was “inactive” in each case. Besides, in test [21], the compound was classed as inactive. Besides, the activity change, negative = inhibition in [19] was 3.87% (inactive) and 5.45% (inactive). For the same compound, the max response in test [19] (setting [25]) was 0.631% and 1.94%; in test [19] (setting [26]), 7.88% and 22.5%.
